Measurements from PubChem BioAssay AID686978 (National Center for Advancing Translational Sciences (NCATS), 2013).
The whole screen tested about 420,000 compounds, of which about 64,000 (15%) were called active. Another 27% or so got no clear call; they are omitted. A selection follows. Values without a mark were called inactive. Calls follow the shape of the dose curve; as a rule, active = well fitted inhibition curve with a large enough effect; inconclusive = small, poorly fitted or top-dose-only effect; inactive = flat fitted curve, though single readings scatter.

Assay: qHTS for Inhibitors of human tyrosyl-DNA phosphodiesterase 1 (TDP1): qHTS in cells in absence of CPT; also: nearly all actives have a fitted effect of over 55% in size
Details: DT40 Tdp1-/- hTDP1 cells, no CPT, ATP luminescence, 48 h; activity change, negative = growth inhibition: at 46.2 µM (top of the series)
Procedure, shortened: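 DT40 Tdp1-/-;hTDP1 cells, no CPT (DMSO vehicle only), 400 cells/well; compounds pin-transferred; ≥48 hr, 37 °C; CellTiter-Glo 30 min RT dark, luminescence read.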
% is scaled to controls: 0 for no effect and ±100 for the full control effect; potency is read from the fitted curve at half-maximal effect.

| SMILES | activity change, negative = growth inhibition [%] | Potency |
| --- | --- | --- |
| CC1CCCCC1NCC(=O)Nc1ccccc1C(=O)Nc1ccccc1 (stereo not drawn) | – | 14.6 µM (active) |
| COC(=O)c1cc(Oc2ccc(S(=O)(=O)N3CCOCC3)cc2[N+](=O)[O-])cc(C(=O)OC)c1 | -27.7 | – |
| N=c1c2c(-c3ccccc3)c(-c3ccccc3)oc2ncn1Cc1ccco1 | – | 20.6 µM (active) |
| Cc1ccc(-n2c3nc(=O)[nH]c(=O)c-3cc3c(Cl)cccc32)cc1 | – | 0.731 µM (active) |
| CCSc1nnc(NC(=O)Cc2ccccc2OC)s1 | -13.9 | – |
| CSc1nc(-c2ccco2)nn1C(=O)CCc1ccccc1 | -2.42 | – |
| O=C(NCc1cccnc1)c1cc(S(=O)(=O)N2CCOCC2)c(Cl)cc1Cl | -21.6 | – |
| CC(C)n1ncc2c(C(=O)Nc3ccc(CC#N)cc3)cc(C3CC3)nc21 | – | 13 µM (active) |
| CCCCN(C)Cc1c(C)[nH]c2ccc(Cl)cc2c1=O | -8 | – |
| COc1ccc(OCc2ccc(-c3nc(C#N)c(N4CCN(c5ccccc5)CC4)o3)o2)cc1 | -19 | – |
| OC[C@@H]1CN(C2CCCC2)C[C@H](n2cnc3c(NC4CCC4)ncnc32)O1 | -14.2 | – |
| COc1ccc(/C(O)=C2/C(=O)C(=O)N(CC3CCCO3)C2c2ccc(OC)c(OC)c2)cc1 (stereo not drawn) | 5.95 | – |
| CCOC(=O)c1cc(NC(=O)c2cccnc2)cc(C(=O)OCC)c1 | -5.59 | – |
| CCOC(=O)c1c(C)[nH]c(CCC(=O)NCCCN2CCN(c3cccc(Cl)c3)CC2)c1C | – | 16.4 µM (active) |
| CCC1(CC)NC(=O)N(CC(=O)OCC(=O)Nc2ccc(C(F)(F)F)cc2)C1=O | -10.4 | – |
| COc1ccc(CN(C(=O)CSc2nnc(-c3ccc(OC)c(OC)c3)o2)c2ccc(F)cc2)cc1 | – | 23.1 µM (active) |
| C/C(=N\NC(=S)NCc1ccccc1)C1CCCCC1 | – | 6.51 µM (active) |
| CN(CC(=O)Nc1c(Cl)cccc1Cl)C(=O)CC1OC(=O)c2ccccc21 (stereo not drawn) | 2.57 | – |
| Cc1c(Nc2nc3ccccc3nc2NS(=O)(=O)c2cccs2)c(=O)n(-c2ccccc2)n1C | -8.76 | – |
| COc1ccc(NC(=O)C2=NNC(=O)CC2)cc1S(=O)(=O)N1CCCCC1 | – | inactive |
| O=C1c2cccnc2C(=O)N1Cc1cccs1 | -22 | – |

| SMILES | activity change, negative = growth inhibition [%] | Potency |
| --- | --- | --- |
| Cc1cccc(NC(=O)c2nnn(-c3cccc(C(F)(F)F)c3)c2N)c1 | -4.86 | – |
| CCc1nnc(NS(=O)(=O)c2ccc(NC(=O)c3cccc(OC(F)(F)C(F)F)c3)cc2)s1 | -8.34 | – |
| Nc1nnc(SCC(=O)NC2CCCc3ccccc32)s1 (stereo not drawn) | 15.3 | – |
| Cc1ccc2nc(NC(=O)C3CCN(S(=O)(=O)c4ccc5c(c4)oc(=O)n5C)CC3)sc2c1 | – | 14.6 µM (active) |
| O=C(O)c1ccc(COCC(F)(F)F)cc1 | -5.35 | – |
| CCOC(=O)c1ccc(NC(=O)c2c(N)n(C)c(=O)[nH]c2=O)cc1 | -0.401 | – |
| CCc1nn(CCCC(=O)NC(C)c2ccccc2)c(=O)c2cc3occc3n12 (stereo not drawn) | 8.18 | – |
| COc1ccc(C(=O)N(C)Cc2ccc(OC)c(OC)c2OC)cc1S(=O)(=O)N1CCOCC1 | 21.5 | – |
| COc1ccccc1C1CN(Cc2ccccc2O)Cc2ccccc2O1 (stereo not drawn) | -21.5 | – |
| Cc1ccc(-c2onc(C)c2C)cc1S(=O)(=O)Nc1ccccn1 | -25.3 | – |
| C#CCSc1nnc(-c2sc3ccccc3c2Cl)o1 | -9.11 | – |
| O=C(NNC(=O)c1cnccc1C(F)(F)F)c1ccc(Cl)cc1 | -14.1 | – |
| COC(=O)C1C(=O)NCC1c1ccc(OC)cc1 (stereo not drawn) | -1.94 | – |
| CN1CCN(C(=O)N2c3ccccc3CCc3ccccc32)CC1 | -30 | – |
| O=C(COc1ccccc1)Nc1ccc(C(=O)N2CCCC2)cc1 | 22.5 | – |
| Cc1cc2cc3c(N)[nH]nc3nc2cc1C | -21.4 | – |
| CC(CCn1cccn1)NC(=O)CCc1nnc(CCc2ccccc2)o1 (stereo not drawn) | 13.7 | – |
| CC1CC[C@@]23CCC4(C)[C@@]5(C)CCC6C(C)(C)C(O)CC[C@@]6(C)C5C=C[C@@]4(OC2=O)C3C1C (stereo partly drawn) | -7.31 | – |
| NNC(=O)c1ccc(COCC(F)(F)C(F)F)cc1 | -11.3 | – |
| OCCC1CN(Cc2ccc3nsnc3c2)CCN1C1CCCCC1 (stereo not drawn) | -1.61 | – |
| CC(C)Cc1nnc(N)s1 | -14.3 | – |

| SMILES | activity change, negative = growth inhibition [%] | Potency |
| --- | --- | --- |
| COc1cc(Br)cc2cc(S(=O)(=O)c3ccccc3)c(=O)oc12 | – | inactive |
| O=C1CC2(CCCC2)C(=O)N1CN1CCN(S(=O)(=O)c2ccc(F)cc2F)CC1 | -2.62 | – |
| CC(C)CCNC(=O)CC1C(=O)N(Cc2ccccc2)C(C)c2nc3ccccc3n21 (stereo not drawn) | -18.9 | – |
| COc1ccc(Br)cc1CN(C)CC(=O)Nc1cc([N+](=O)[O-])ccc1OC | – | 16.4 µM (active) |
| O=C1CC2(CC(c3ccc(Cl)cc3)=NO2)C(=O)N1c1ccccc1 (stereo not drawn) | 2.88 | – |
| CCN(CC)CCN(C)C(c1ccnc2ccccc12)c1nnnn1-c1ccc2c(c1)OCCO2 (stereo not drawn) | – | 18.4 µM (active) |
| CCOC(=O)c1cnn(Cc2ccccc2Cl)c1N | -12.2 | – |
| COC(c1ccccc1)c1nnc(CCC(=O)N2CCN(CCOc3ccccc3)CC2)o1 (stereo not drawn) | -28.4 | – |
| O=S(=O)(c1cccc(-c2nnc(SC(F)F)n2-c2ccccc2)c1)N1CCCCC1 | – | 16.4 µM (active) |
| N#CC1(Nc2ccc(-c3ccc(Cl)cc3)cc2)CCCC1 | -29.4 | – |
| NC(=O)C1(N2CCCCC2)CCN(C2CC(=O)N(Cc3ccc(N4CCCC4=O)cc3)C2=O)CC1 (stereo not drawn) | -3.12 | – |
| COc1ccc(S(=O)(=O)NC(C)c2ccccc2)cc1C(=O)N1CCCCC1 (stereo not drawn) | -5.94 | – |
| Cc1ccccc1Cn1c(=O)[nH]c2ccccc21 | -22.8 | – |
| Cc1ccc(CN(C)Cc2cc(=O)oc3cc(C)c(Cl)cc23)cc1 | 0.563 | – |
| C/C(=N\NC(=O)CC(C)C)c1c(C(F)(F)F)[nH]n(-c2nc3ccccc3s2)c1=O | -8.53 | – |
| NS(=O)(=O)c1ccc(NC(=O)COC(=O)c2ccco2)cc1 | 21.8 | – |
| Cc1nn(-c2ncccn2)c2c1C(=O)CC(C)(C)C2Br (stereo not drawn) | – | 20.6 µM (active) |
| CCNC(=O)c1cccc(NC(=O)C2CC(=O)N(CCc3ccccc3)C2)c1 (stereo not drawn) | 7.49 | – |
| COc1ccc(N2CCN(C3CC(=O)N(c4ccc5c(c4)OCCO5)C3=O)CC2)cc1 (stereo not drawn) | 5.91 | – |
| CCN1CCC(O)(/C=C/c2ccc(C)cc2)C(C(=O)/C=C/c2ccc(C)cc2)C1 (stereo not drawn) | – | 4.61 µM (active) |
| Cc1[nH]c2ccc(C(=O)N3CCN(C)CC3)cc2c1C | -6.28 | – |
